A short description of experiment [1]: Cellular Toxicity (caspase-3) SK-N-SH (AID 661). As to conditions: SK-N-SH caspase-3 activation, qHTS, DMSO as zero, staurosporine as full; series mostly up to 91.7 µM. In outline:
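Cells were seeded and incubated 5 hr at 37 °C, dosed with compound over a concentration range for 16 hr, then given Caspase-Glo 3/7 reagent for 1 hr at room temperature before luminescence reading.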

Experiment [2] in a line: Cellular Toxicity (caspase-3) H-4-II-E (AID 663).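 Further: cells exposed to compound for 16 hr before readout.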 As to conditions: H-4-II-E rat hepatoma, scaled: DMSO 0%, 100 µM tamoxifen 100%; series mostly up to 92.2 µM. The method in brief: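 Caspase 3/7 activation measured by luminescent aminoluciferin substrate cleavage after 16 hr compound treatment of H-4-II-E cells in complete medium. Increase normalized between DMSO (basal) and 100 uM tamoxifen (100%); Hill-equation AC50 from concentration-response.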

Experiment [3] is described as follows: Cellular Toxicity (caspase-3) Hek293 (AID 664).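 Further: cells exposed to compound for 16 h at 37 °C before readout.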 The note with it: HEK293 caspase-3 activation, DMSO = 0%, 100 µM tamoxifen = 100%; series mostly up to 92.2 µM. The method in brief: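 qHTS, HEK293 (human embryonic kidney), 16 h cpd exposure in complete medium. Caspase-3/7 activation = luminescence increase; normalized to DMSO/100 uM tamoxifen; Hill-fit AC50.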

Experiment [4] can be described thus: Cellular Toxicity (caspase-3) N2a (AID 665).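 Further: compound exposure lasted 16 h at 37 °C before readout.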 As to conditions: N2a cells, luminescence, normalized: DMSO 0%, 10 µM staurosporine 100%; series mostly up to 92.2 µM. In outline:
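Caspase-3/7 activation, measured as increased luminescence from aminoluciferin release, is quantified in mouse N2a cells exposed to compounds for 16 h. Values are normalized to DMSO and 10 uM staurosporine, with AC50 derived by Hill modelling.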

The nature of experiment [5]: Cellular Toxicity (caspase-3) NIH 3T3 (AID 666).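 Further: caspase signal read after 16 h compound exposure.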 As to conditions: NIH 3T3 caspase-3 activation, apoptosis/toxicity, 0% DMSO, 100% is 100 µM tamoxifen; series mostly up to 92.2 µM. The method in brief:
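Cells were plated at 1000 per well and incubated 5 hr at 37°C, then compound was added for 16 hr. Caspase-Glo 3/7 reagent followed for 20 min at room temperature before luminescence was read.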

A short description of experiment [6]: Cell Viability - LYMP2-001 (AID 921).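 Further: potency means the concentration at half of the fitted maximal effect; cells exposed to compound for 24 h at 37 °C; nearly all actives have a fitted effect of over 70% in size.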 The note with it: LYMP2-001 lymphoblastoid cell viability. The method in brief:
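Steps: seed 2500 lymphoblastoid cells/well; 5 hr, 37 C; add compound; 24 hr, 37 C; CellTiter-Glo reagent, 30 min room temperature; read luminescence. Concentration-response modeled by Hill equation for AC50.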

Experiment [7] is described as follows: MultiTox-Fluor Cytotoxicity Assay - LYMP1-001 - Dead Cells (AID 946). As to conditions: LYMP1-001 lymphoblastoid cells, dead-cell protease fluorescence; series mostly up to 92.2 µM. In outline:
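Seed 2500 LYMP1-001 cells/well, incubate 5 hr at 37 C; add compound, 16 hr at 37 C; add MultiTox-Fluor reagent, 60 min RT; read dead-cell fluorescence Ex/Em=485/520. Normalize to DMSO and 15 uM tetraoctylammonium bromide.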

Experiment [8] in a line: Cell Viability - LYMP1-002 - Assay at 16 hr (AID 948). Further: potency means the concentration at half of the fitted maximal effect. The note with it: LYMP1-002 lymphoblastoid cell viability. The method in brief:
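Seed 2500 LYMP1-002 cells per well in complete medium and hold 5 hr at 37 C. Add compound across a concentration series and incubate 16 hr at 37 C. Add CellTiter-Glo, wait 30 min at room temperature, read luminescence.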

Experiment [9] is described as follows: MultiTox-Fluor Cytotoxicity Assay - LYMP1-002 - Dead Cells (AID 960).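 Further: cells exposed to compound for 16 h at 37 °C; nearly all actives have a fitted effect of over 60% in size.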 The note with it: LYMP1-002 lymphoblastoid cells, dead-cell protease fluorescence; series mostly up to 46.1 µM. The method in brief:
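Cells were plated, rested 5 hr, then treated with compound dilution series for 16 hr at 37 C. After adding substrate reagent and 60 min at room temperature, dead-cell protease fluorescence gave concentration-response curves fitted by the Hill equation.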

The nature of experiment [10]: MultiTox-Fluor Cytotoxicity Assay - LYMP1-003 - Dead Cells (AID 961).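 Further: cells exposed to compound for 16 h at 37 °C; nearly all actives have a fitted effect of over 70% in size.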 As to conditions: LYMP1-003 lymphoblastoid cells, dead-cell protease fluorescence; series mostly up to 92.2 µM. In outline:
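LYMP1-003 lymphoblastoid, 2500 cells/well, 5 hr settle then 16 hr cpd at 37 C; MultiTox-Fluor reagent 60 min RT; Ex/Em 485/520 dead-cell signal; norm. DMSO = 0%, 15 uM tetraoctylammonium bromide = 100%; Hill AC50.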

A short description of experiment [11]: MultiTox-Fluor Cytotoxicity Assay - LYMP1-003 - Live Cells (AID 962).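 Further: potency means the concentration at half of the fitted maximal effect; cells exposed to compound for 16 hours at 37 °C.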 As to conditions: LYMP1-003 lymphoblastoid cells, MultiTox-Fluor live-cell protease fluorescence. In outline: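 Acute cytotoxicity is scored as a drop in live-cell protease activity in human lymphoblastoid LYMP1-003 cells after 16 hr compound exposure at 37 C. AC50 values come from Hill-equation modelling of concentration-response data.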

Experiment [12] in a line: Cell Viability - LYMP1-003 - Assay at 24 hr (AID 963). Further: potency means the concentration at half of the fitted maximal effect. As to conditions: LYMP1-003 lymphoblastoid cell viability. In outline: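 Cytotoxicity is scored as a concentration-dependent fall in ATP-linked luciferase signal in human lymphoblastoid LYMP1-003 cells treated 24 hr at 37 C in complete culture medium.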
Experiment [13] in a line: Cell Viability - LYMP1-003 - Assay at 40 hr (AID 964). Further: potency means the concentration at half of the fitted maximal effect; nearly all actives have a fitted effect of over 60% in size. As to conditions: LYMP1-003 lymphoblastoid viability. In outline: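 Luminescent ATP signal (CellTiter-Glo) served as the viability read-out after 40 hr compound treatment of human lymphoblastoid LYMP1-003 cells at 37 C. Decreases in ATP were fitted with the Hill equation to give AC50.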
Experiment [14] in a line: Cell Viability - LYMP2-003 (AID 965).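 Further: potency means the concentration at half of the fitted maximal effect; cells exposed to compounds for 24 h before reading; nearly all actives have a fitted effect of over 50% in size.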 The note with it: LYMP2-003 lymphoblastoid cell viability. In outline:
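Seed 2500 lymphoblastoid cells/well; incubate 5 hr, 37 C; add compounds; incubate 24 hr, 37 C; add CellTiter-Glo, 30 min RT; read luminescence. AC50 from Hill fit.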

The nature of experiment [15]: Cell Viability - LYMP2-004 (AID 966). Further: potency means the concentration at half of the fitted maximal effect; nearly all actives have a fitted effect of over 65% in size. The note with it: LYMP2-004 lymphoblastoid cell viability, qHTS. The method in brief:
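qHTS cytotoxicity: human lymphoblastoid line, 24 hr compound treatment, 37 C, complete medium. Viability read as cellular ATP via luciferase luminescence; tetraoctylammonium bromide served as positive control.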

The nature of experiment [16]: Cell Viability - LYMP2-005 (AID 967).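 Further: potency means the concentration at half of the fitted maximal effect; cells exposed to compound for 24 h at 37 °C.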 As to conditions: LYMP2-005 lymphoblastoid cell viability. In outline:
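Acute cytotoxicity is scored as a concentration-dependent drop in intracellular ATP in human lymphoblastoid LYMP2-005 cells after 24 h compound treatment. ATP is quantified by luciferase luminescence, and AC50 is derived by Hill-equation modelling.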

The nature of experiment [17]: Cell Viability - LYMP2-009 (AID 968).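 Further: potency means the concentration at half of the fitted maximal effect; cells exposed to compound for 24 h at 37 °C; nearly all actives have a fitted effect of over 55% in size.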 The note with it: LYMP2-009 lymphoblastoid cell viability.
Experiment [18] can be described thus: Cell Viability - LYMP2-011 (AID 969). Further: potency means the concentration at half of the fitted maximal effect; nearly all actives have a fitted effect of over 60% in size. As to conditions: LYMP2-011 lymphoblastoid cells viability. In outline: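 In this qHTS cytotoxicity format, compounds are tested across concentrations on human lymphoblastoid cells in complete medium for 24 hours at 37 C. Viability is taken as cellular ATP measured by luciferase luminescence.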
Experiment [19] in a line: Cell Viability - LYMP2-013 (AID 970).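 Further: potency means the concentration at half of the fitted maximal effect; cells exposed to compound for 24 h at 37 °C; nearly all actives have a fitted effect of over 55% in size.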 As to conditions: LYMP2-013 lymphoblastoid cells viability. The method in brief:
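Cytotoxicity is scored as a concentration-dependent drop in intracellular ATP in human lymphoblastoid cells after 24 hr compound exposure at 37 C. ATP is quantified by luciferase luminescence, and AC50 values come from Hill-equation modeling.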

Experiment [20] is described as follows: Cell Viability - LYMP2-015 (AID 971). Further: potency means the concentration at half of the fitted maximal effect; nearly all actives have a fitted effect of over 55% in size. As to conditions: LYMP2-015 lymphoblastoid cell viability. The method in brief:
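Cells are seeded at 2500 per well and incubated 5 hr at 37 C. Compounds are added across a concentration series for 24 hr at 37 C. CellTiter-Glo is added, and luminescence is read after 30 min at room temperature.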

Consider 1 compound from PubChem BioAssay (NCATS).

Values without a mark were called inactive. Records with an inconclusive call do not appear. Activity calls are given as the source filed them. The call rests on the fitted dose curve; in most records, active means well fitted curve in the direction sought with a large enough effect; inconclusive means small, poorly fitted or top-dose-only effect, or another doubt; inactive means no such curve, though single readings can be large; an effect the other way counts as inactive or inconclusive.

Regarding `O=C1c2c(O)ccc([N+](=O)[O-])c2C(=O)c2c([N+](=O)[O-])ccc(O)c21`, the result in experiment [1], in experiment [2], in [3], in experiment [4], in experiment [5] and in experiment [7] was inactive. For the same compound, the outcome in [9] and in experiment [10] was inactive. Besides, the Potency is 50.1 µM (active) in experiment [6]; 39.8 µM (active) in experiment [8]; 50.1 µM (active) in experiment [11]; 39.8 µM (active) in experiment [12]; 39.8 µM (active) in experiment [13]; 31.6 µM (active) in experiment [14]. The Potency in experiment [15] is 31.6 µM (active); in [16], 39.8 µM (active); in experiment [17], 31.6 µM (active); in [18], 39.8 µM (active); in [19], 50.1 µM (active); in experiment [20], 31.6 µM (active).
